# Reference: the supplement of paper PMC11417369
# The full ranking holds about 25,000 sequences; the median of “ln(normalized median fluorescence intensity)” is about 6.7, and the highest 2% start at about 10. The list comes from a sample in which the highest values are over-represented; it also holds similar and randomly drawn sequences.
# System: PfHDP1 homeodomain (GST-tagged)
# Experiment: gcPBM binding intensity (ln(normalized median fluorescence intensity)); higher = stronger DNA binding
# How it was run: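 Binding of GST-tagged P. falciparum DNA-binding domains, expressed in E. coli and used at about 25 μg on average, was carried out for 1 h in 1× PBS containing 1% milk, 0.2 mg/ml BSA, 0.5% salmon testes DNA and 0.03% Triton X-100. The target was an Agilent 4 × 180k array of primer-extended double-stranded 36-bp intergenic genomic probes plus negative controls, read with Alexa488 anti-GST antibody at 488 nm. Binding intensity is the highest Masliner-normalised natural-log median intensity across replicate spots of either probe orientation.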
row,Sequence,gcPBM binding intensity (ln)
1,GTTAGGATAGATTAGACATGCACATAAATGCACTTC [TGCATGCA_site561],10.6
2,AATATAAATAAACACACACACATATATATATATATT [CACACA_site2906],6.78
3,TGGGCACCCATATACACACACAAATACAATGATAAA [CACACA_site4762],6.48
4,ATTGTATGCACGTCTGCACACTTTTTTTTTTTTTTT [CACACA_site2082],11
5,ATATAATATTTATATGCACACTTTTCTATATATAAG [CACACA_site6100],8.84
6,TATATATATATATATGTGCACATTTATTGCCTTTGC,10.6
7,TATTATATATCAAAATGTACATTAATTTGAGTAATT [XGTACX_site5434],6.37
8,ATATTATTTTATGCTACACACATTTTCTCTTATAAA [CACACA_site943],7.25
9,ATAGTATATCAAAATTTGTAAATCATTCTCAATAAA [CACACA_negctrl_site430],5.94
10,GATTAATTTAAAAAATGTACATTTTATTGTATAACC [XGTACX_site5539],6.55
11,TCTTTTCTTTTGTGTGTGCACATATAAGCATGAAAC [GTGCAC_site9910],10.4
12,AAGGGTTGCCTGTGTAGTACATATATATATATATAT [XGTACX_site8555],9.24
13,ATTTTTTAAAAAGTAACACACACTCTTATAAATAAC [CACACA_site7668],6.7
14,TTACACATGTATTTGGTGCATGTTGTTAACAAAATA,9.83
15,AAGTTTATTATATATAAATTATTATATATATATATA [CACACA_negctrl_site189],9.02
16,TAGGTACATAAATTGGTGCAAAGTGTACATATATAT,10.8
17,AATGTTAAACTATGATGTACGGTTAAAAATATAATT [XGTACX_site893],6.43
18,ATGTAGAAGTAATGCACACATATGTATATATATATA [CACACA_site2494],10.5
19,TTATGTCATAAATGCACACATATATAAATACAGATA [CACACA_site4959],10.3
20,ATTTTTGTAATTATTTGTACACATTTATTTATGTGT [XGTACX_site1864],6.76
21,TTAAAATTCAAAAAAAAAAATCAGAATATCAGAAAA [CACACA_negctrl_site1361],5.92
22,AGTATATATTATATATATATATATATATTATATATG [TGCATGCA_negctrl_site99],6.59
23,ATATAATATTAGTGCACACACAAAAATGTACTAAAC [CACACA_site632],10.4
24,TTTTTATATTTCAACATATCACAATTTTATATATCT [CACACA_negctrl_site178],6.43

row,Sequence,gcPBM binding intensity (ln)
1,GTTTACTAATATTGCACACGAATATGAAAAAGAGAA [CACACA_site2897],10.6
2,TATTTTATAATAGGCACACATATAAAAATATATATA [CACACA_site4127],6.57
3,TCTTTAACAAGTTAAACACACATACCTATATACATA [CACACA_site7237],6.47
4,ATTATCCATGCATTTACACACACACCCAAAAAAATT [CACACA_site4101],7.67
5,TAATATTATTATTTTACACACTTTTTTCCTTTTATC [CACACA_site2457],6.61
6,TATATTAAAAAAAAATGTACACATATATATATATAT [XGTACX_site4524],9.21
7,TCCAATTGTTCTAGTGTGCACATAAATAAATCTCAT,11
8,ATTTTTTTTTTTTTTTTTTTTTTTTTTTTTTTTTTT [CACACA_negctrl_site1364],7.45
9,TATATATATATATATGTGCACATATTTATATGTTTT,10.3
10,CAAATAGCTAGCTGTGCACACAAACATATTTTCCAA [CACACA_site879],11
11,TATAATATTCCTTTTTAACACACATATGAACAAATA [CACACA_site7932],6.77
12,AAGAAAAAGACTTCATGAAAAAGAATTTTTTTAATT [TGCATGCA_negctrl_site473],5.86
13,CAGTTAATGTTGGTACTTTATATAAAAATGATATGA [CACACA_negctrl_site1600],6.67
14,ATAAATATTGCGTGCACACACATAATATTTATATAT [CACACA_site7136],10.3
15,TATAAAAATAAGCACACACACAAATATATATTTATT [CACACA_site922],6.77
16,TATATTATTCATTAAGCACACATTATTTTTATAATA [CACACA_site6056],6.36
17,CCATTTTAAATATGCACACAGATGCACTAACACATT [CACACA_site5099],10.6
18,TTATAATATATATAAAAGAAAAAAAATTATAATATA [CACACA_negctrl_site90],6.53
19,TATATATATATTTTTGCACACATTTTTTAAGGTACA [CACACA_site2145],10.3
20,TTAACTTTTTTATATGCACACATAAACAAGGATATA [CACACA_site8932],10.1
21,ATTACACATATAGTAGTGCAATAACTCCAAAAAAAA,9.55
22,AAAAACTTAATATTCACACATATATATATATATATA [CACACA_site5240],9.48
23,GATAATAATAAACAACCACACACAAAAAAACAAAAA [CACACA_site9074],7.01
